Reference: the supplement of paper PMC3414501
Where a name gives a salt, the structure may show the parent alone.

What was measured:
[1] = system: S. cerevisiae SK1 pCDA2-eGFP (USY613), sporulating; assay: CDA2-GFP sporulation assay sensitivity score (z-score vs DMSO controls); higher = stronger inhibition of sporulation, active = hit call of the paper;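 further: active if sensitivity score above 5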
[2] = system: S. cerevisiae NKY1551 his4x/his4B, sporulating; assay: HIS4 meiotic recombination assay sensitivity score (z-score vs DMSO controls); higher = stronger inhibition of sporulation/recombination, active = hit call of the paper;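 further: active if sensitivity score above 5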
[3] = system: S. cerevisiae AD1-9 (efflux-pump deficient), vegetative growth in YPD; assay: growth sensitivity score (doubling time z-score vs DMSO controls); higher = slower growth, strongly negative scores also mark growth inhibition (complete suppression), active = hit call of the paper
Outline: (§1)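 Yeast (Saccharomyces cerevisiae BY4741 and AD1-9) was grown in rich medium in microtiter plates from a starting OD600 of 0.065, with optical density read every 15 min over 24 hours. The growth sensitivity score was the difference between compound and solvent-only means, divided by the solvent-only standard deviation. Every experiment had eight solvent-only wells.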

[4] = system: S. cerevisiae BY4741 (wild-type), vegetative growth in YPD; assay: as above
Outline: as §1

| Compound | CDA2-GFP sporulation assay sensitivity score [1] | HIS4 meiotic recombination assay sensitivity score [2] | growth sensitivity score [3] | growth sensitivity score [4] |
| --- | --- | --- | --- | --- |
| CC(=O)OCC(=O)NCCCOc1cccc(CN2CCCCC2)c1 [Roxatidine acetate hydrochloride] (stock concentration (mM, diluted 1:100): 9.1) | 0.57 (inactive) | -1.59 (inactive) | -0.42 (inactive) | -1.51 (inactive) |
| CCS(=O)(=O)CCn1c([N+](=O)[O-])cnc1C [Tinidazole] (stock concentration (mM, diluted 1:100): 10) | 1.26 (inactive) | -1.77 (inactive) | -0.62 (inactive) | -0.09 (inactive) |
| Cc1nc2n(c(=O)c1CCN1CCC(c3noc4cc(F)ccc34)CC1)CCCC2 [Risperidone] (stock concentration (mM, diluted 1:100): 10) | -0.4 (inactive) | 1.75 (inactive) | -2.71 | -0.68 (inactive) |
| Cc1ncc([N+](=O)[O-])n1CC(C)O (centres undefined) [Secnidazole] (stock concentration (mM, diluted 1:100): 10) | 0.94 (inactive) | 0.68 (inactive) | -0.44 (inactive) | -0.7 (inactive) |
| CCOC(=O)[C@H](CCc1ccccc1)N[C@@H](C)C(=O)N1[C@H](C(=O)O)C[C@@H]2CCC[C@@H]21 [Ramipril] (stock concentration (mM, diluted 1:100): 10) | 0.92 (inactive) | -1.04 (inactive) | 2.05 (active) | -0.9 (inactive) |
| C[C@@H](O)[C@H]1C(=O)N2C(C(=O)O)=C(S[C@@H]3CN[C@H](C(=O)N(C)C)C3)[C@H](C)[C@H]12 [Meropenem] (stock concentration (mM, diluted 1:100): 11.4) | -2.33 (inactive) | -1.58 (inactive) | 0.68 (inactive) | -1.19 (inactive) |
| CN(C/C=C/C#CC(C)(C)C)Cc1cccc2ccccc12 [Terbinafine hydrochloride] (stock concentration (mM, diluted 1:100): 8.9) | -2.07 (inactive) | -0.72 (inactive) | 30.1 (active) | 93.8 (active) |
| CC(=O)O[C@]1(C(C)=O)CC[C@H]2[C@@H]3C=C(C)C4=CC(=O)CC[C@]4(C)[C@H]3CC[C@@]21C [Megestrol acetate] (stock concentration (mM, diluted 1:100): 10) | 0.75 (inactive) | -2.67 (inactive) | 38.5 (active) | 1.27 (inactive) |
| CC(=O)O[C@@]12CO[C@@H]1C[C@H](O)[C@@]1(C)C(=O)[C@H](O)C3=C(C)[C@@H](OC(=O)[C@H](O)[C@@H](NC(=O)OC(C)(C)C)c4ccccc4)C[C@@](O)([C@@H](OC(=O)c4ccccc4)[C@H]21)C3(C)C [Docetaxel] (stock concentration (mM, diluted 1:100): 10) | -0.23 (inactive) | -1.69 (inactive) | -0.53 (inactive) | 1.16 (inactive) |
| COc1cc([C@@H]2c3cc4c(cc3[C@@H](O[C@@H]3O[C@@H]5CO[C@@H](C)O[C@H]5[C@H](O)[C@H]3O)[C@H]3COC(=O)[C@H]23)OCO4)cc(OC)c1O [Etoposide] (stock concentration (mM, diluted 1:100): 10) | 3.42 (inactive) | 0.11 (inactive) | 59.2 (active) | 0.01 (inactive) |
| Cc1nc2ccccn2c(=O)c1CCN1CCC(C(=O)c2ccc(F)cc2)CC1 [Pirenperone] (stock concentration (mM, diluted 1:100): 10) | 13.6 (active) | 2.21 (inactive) | -0.84 (inactive) | -0.59 (inactive) |
| CC(C)C[C@H](NC(=O)[C@@H](O)[C@H](N)Cc1ccccc1)C(=O)O [Bestatin] (stock concentration (mM, diluted 1:100): 10) | -0.06 (inactive) | -1.06 (inactive) | -1.24 (inactive) | -1.14 (inactive) |
| O=C1CC2(CCCC2)CC(=O)N1CCNCC1COc2ccccc2O1 (centres undefined) (stock concentration (mM, diluted 1:100): 10) | 19.1 (active) | -0.57 (inactive) | 3.73 (active) | 1.45 (inactive) |
| CC(C)(C)NC(=O)[C@H]1CC[C@H]2[C@@H]3CC[C@H]4NC(=O)C=C[C@]4(C)[C@H]3CC[C@]12C [Finasteride] (stock concentration (mM, diluted 1:100): 10) | 3.51 (inactive) | 3.09 (inactive) | 20.2 (active) | 1.37 (inactive) |
| CNS(=O)(=O)Cc1ccc2[nH]cc(CCN(C)C)c2c1 [Sumatriptan succinate] (stock concentration (mM, diluted 1:100): 7.2) | -0.43 (inactive) | -0.69 (inactive) | 0.45 (inactive) | -1.56 (inactive) |
| CN(C)CCC[C@@]1(c2ccc(F)cc2)OCc2cc(C#N)ccc21 [Escitalopram oxalate] (stock concentration (mM, diluted 1:100): 7.9) | 0.99 (inactive) | 6.6 (active) | -1.47 (inactive) | 0.93 (inactive) |
